Key:
Test in all cases: Euclidean distance of Cell Painting phenotypic profile (signed KS, 77 features) to DMSO centroid (dimensionless distance); 5 or 10 uM (library dependent); higher = stronger phenotypic change vs DMSO (phenoactivity)
Conditions in all cases: 48 h
[1] = test system: 786-O
In short: (§1)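 Library compounds were applied at 10 or 5 uM, depending on the library, with 0.1% DMSO final, for 48 h to five cancer lines and a healthy fibroblast line. After staining, cells were imaged confocally at 20X across 9 fields per well, and Harmony extracted 77 features, each scored as a signed Kolmogorov-Smirnov statistic against vehicle wells on the same plate. Phenoactivity is the Euclidean distance between each profile and the median vehicle profile, with profiles first plate-position corrected, correlation-weighted and averaged over replicates at the top dose.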

[2] = test system: A549
In short: as §1

[3] = test system: DU145
In short: as §1

[4] = test system: FB
In short: as §1

[5] = test system: HEPG2
In short: as §1

[6] = test system: OVCAR4
In short: as §1

SMILES | Euclidean distance [1] | Euclidean distance [2] | Euclidean distance [3] | Euclidean distance [4] | Euclidean distance [5] | Euclidean distance [6]
COc1ccc2c(c1)c(CC(=O)N1CCOCC1)c(C)n2C(=O)c1ccc(Cl)cc1 | 0.785 | 0.772 | 0.859 | 0.741 | 0.95 | 0.74
OC[C@@H](O)[C@@H](O)[C@H](O)[C@@H](O)CO [Sorbitol] | 1.36 | 0.586 | 0.79 | 0.737 | 0.791 | 1.21
COCC(=O)NC/C=C/c1ccc2ncnc(Nc3ccc(Oc4ccc(C)nc4)c(C)c3)c2c1 | 0.785 | 1.34 | 1.13 | 0.952 | 0.896 | 0.777
O=C(/C=C\n1cnc(-c2cc(C(F)(F)F)cc(C(F)(F)F)c2)n1)NNc1cnccn1 | 2.36 | 3.91 | 2.72 | 3.85 | 2.34 | 3.83
COc1cc(CCc2cc(NC(=O)c3ccc(N4CC(C)NC(C)C4)cc3)n[nH]2)cc(OC)c1 (stereo not given) | 1.7 | 1.94 | 1.5 | 3.59 | 2.79 | 1.46
O=C(O)[C@H](O)Cc1ccc(O)c(O)c1 [Danshensu] | 1.51 | 1.33 | 0.736 | 0.877 | 1.33 | 1.65
CC(C)OC(=O)C(C(=O)OC(C)C)=C1SC=CS1 [Malotilate] | 1.94 | 1.09 | 0.92 | 1.39 | 1.08 | 1.29
CC1(C)O[C@H]2CC(=O)OC[C@]23[C@H]2CC[C@@]4(C)[C@H](c5ccoc5)OC(=O)[C@H]5O[C@]54[C@]2(C)C(=O)C[C@@H]13 [Limonin] | 0.804 | 0.714 | 0.885 | 0.843 | 1.05 | 1.05
COC(=O)N[C@H](C(=O)N1CCC[C@H]1c1ncc(-c2ccc(-c3ccc(-c4cnc([C@@H]5CCCN5C(=O)[C@@H](NC(=O)OC)C(C)C)[nH]4)cc3)cc2)[nH]1)C(C)C | 1.52 | 1.63 | 1.12 | 1 | 0.904 | 1.5
NS(=O)(=O)c1cc(C2(O)NC(=O)c3ccccc32)ccc1Cl (stereo not given) [Chlorthalidone] | 0.738 | 0.425 | 1.18 | 1.4 | 0.481 | 0.876
CCOC(=O)N1CCC(=C2c3ccc(Cl)cc3CCc3cccnc32)CC1 [Loratadine] | 1.17 | 1.34 | 0.839 | 1.05 | 1.48 | 1.1
C=C[C@@H]1C[C@]1(NC(=O)[C@@H]1C[C@@H](Oc2ncc(OC)c3ccc(Cl)cc23)CN1C(=O)[C@@H](NC(=O)OC(C)(C)C)C(C)(C)C)C(=O)NS(=O)(=O)C1CC1 [Asunaprevir] | 1.27 | 1.49 | 0.966 | 0.784 | 0.47 | 1.08
CC(C)CCNc1ncccc1C(=O)N1CCN(Cc2ccccc2)CC1 | 0.757 | 0.542 | 0.821 | 0.894 | 0.864 | 0.631
Cc1ccccc1-c1cc(N2CCN(C)CC2)ncc1N(C)C(=O)C(C)(C)c1cc(C(F)(F)F)cc(C(F)(F)F)c1 [Netupitant] | 1.35 | 0.761 | 0.595 | 0.999 | 1.23 | 1.4
CC(=O)O[C@@]12CO[C@@H]1C[C@H](O)[C@@]1(C)C(=O)[C@H](O)C3=C(C)[C@@H](OC(=O)[C@H](O)[C@@H](NC(=O)OC(C)(C)C)c4ccccc4)C[C@@](O)([C@@H](OC(=O)c4ccccc4)[C@H]21)C3(C)C [Docetaxel] | 3.54 | 2.71 | 3.65 | 2.64 | 2.16 | 2.64
c1ccc(NCc2ccc(CNc3ccccn3)cc2)nc1 | 0.787 | 1.08 | 0.956 | 1.09 | 0.936 | 1.15
Nc1c(CC(=O)O)cccc1C(=O)c1ccc(Br)cc1 [Bromfenac Sodium] | 1.21 | 1.01 | 0.957 | 1.42 | 0.3 | 1.75
C[C@H](CCC(=O)O)[C@H]1CC[C@H]2[C@@H]3CC[C@@H]4C[C@H](O)CC[C@]4(C)[C@H]3C[C@H](O)[C@]12C [Deoxycholic acid] | 0.886 | 0.94 | 0.997 | 0.74 | 0.87 | 1.36
COc1ccc(-c2oc3c(CC=C(C)C)c(O[C@@H]4O[C@H](CO)[C@@H](O)[C@H](O)[C@H]4O)cc(O)c3c(=O)c2O[C@@H]2O[C@@H](C)[C@H](O)[C@@H](O)[C@H]2O)cc1 [Icariin] | 0.632 | 0.62 | 0.973 | 0.818 | 0.96 | 0.993
CN(CCCCCCCCCCN(C)C(=O)Oc1cccc([N+](C)(C)C)c1)C(=O)Oc1cccc([N+](C)(C)C)c1 [Demecarium Bromide] | 0.786 | 0.898 | 0.6 | 1.07 | 1.17 | 1.24

Source: the supplement of paper PMC10127200
